# Only a selection was taken, and hits are over-represented in it overall.
# KDM5B inh – blocks human KDM5B histone demethylase activity | actives 2.6% (n = 220,000) | Q9UGL1 | AID 1347165 | KDM5B demethylase, FDH-coupled NADH fluorescence (FDH is formaldehyde dehydrogenase) | Potency, µM (top dose mostly 57.7 µM), usual class: inhibitors; active means well fitted inhibition curve with a large enough effect; further: 0% is about no effect; nearly all actives have a fitted effect of over 70% in size
# Target sequence (Q9UGL1 whole entry, looked up): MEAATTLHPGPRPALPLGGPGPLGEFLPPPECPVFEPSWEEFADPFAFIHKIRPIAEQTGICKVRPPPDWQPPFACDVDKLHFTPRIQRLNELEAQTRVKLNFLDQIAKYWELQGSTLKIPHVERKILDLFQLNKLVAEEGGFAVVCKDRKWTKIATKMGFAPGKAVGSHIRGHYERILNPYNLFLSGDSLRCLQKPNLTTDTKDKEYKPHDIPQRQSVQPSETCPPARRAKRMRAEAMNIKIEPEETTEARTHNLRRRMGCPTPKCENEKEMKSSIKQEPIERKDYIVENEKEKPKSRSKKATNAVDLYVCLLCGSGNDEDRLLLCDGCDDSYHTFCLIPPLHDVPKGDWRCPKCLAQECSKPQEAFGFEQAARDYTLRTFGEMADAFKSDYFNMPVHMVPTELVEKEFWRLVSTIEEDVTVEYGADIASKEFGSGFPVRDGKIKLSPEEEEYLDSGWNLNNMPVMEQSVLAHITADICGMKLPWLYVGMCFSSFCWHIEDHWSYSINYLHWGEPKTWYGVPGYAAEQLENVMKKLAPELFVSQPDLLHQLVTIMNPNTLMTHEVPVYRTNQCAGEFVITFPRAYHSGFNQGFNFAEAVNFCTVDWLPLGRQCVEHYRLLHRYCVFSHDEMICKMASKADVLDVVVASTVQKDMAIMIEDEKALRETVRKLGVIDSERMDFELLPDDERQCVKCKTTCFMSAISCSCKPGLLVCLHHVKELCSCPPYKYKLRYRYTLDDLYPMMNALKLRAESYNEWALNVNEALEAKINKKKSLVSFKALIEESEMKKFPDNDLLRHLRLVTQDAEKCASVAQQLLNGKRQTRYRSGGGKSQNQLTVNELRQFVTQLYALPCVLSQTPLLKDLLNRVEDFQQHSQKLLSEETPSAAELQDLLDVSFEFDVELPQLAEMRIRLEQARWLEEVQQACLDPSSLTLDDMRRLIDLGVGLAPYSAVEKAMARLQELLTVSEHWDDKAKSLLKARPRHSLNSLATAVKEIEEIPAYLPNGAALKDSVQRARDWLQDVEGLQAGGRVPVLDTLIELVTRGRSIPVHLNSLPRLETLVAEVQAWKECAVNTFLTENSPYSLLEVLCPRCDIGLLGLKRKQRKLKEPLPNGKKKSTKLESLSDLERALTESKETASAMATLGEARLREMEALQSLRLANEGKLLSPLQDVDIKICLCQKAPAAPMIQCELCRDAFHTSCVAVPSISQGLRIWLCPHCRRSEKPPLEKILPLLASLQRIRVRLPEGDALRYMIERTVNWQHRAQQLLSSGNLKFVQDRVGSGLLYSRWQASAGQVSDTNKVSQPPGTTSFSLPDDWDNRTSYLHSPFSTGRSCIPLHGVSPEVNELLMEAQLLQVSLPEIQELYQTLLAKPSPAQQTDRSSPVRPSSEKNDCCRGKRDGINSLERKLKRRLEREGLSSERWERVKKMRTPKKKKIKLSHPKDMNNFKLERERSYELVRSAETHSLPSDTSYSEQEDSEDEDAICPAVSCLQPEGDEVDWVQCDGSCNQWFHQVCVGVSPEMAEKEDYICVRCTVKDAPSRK
#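 KDM5BΔAP (200 nM final) in 50 mM HEPES pH 7.5, 0.01% Tween-20 was preincubated 10 min at RT with compound over a concentration range. Substrate mix (H3K4me3 12.5 µM, α-KG 25 µM, Fe²⁺, ascorbate, NAD⁺, FDH) was added, and NADH fluorescence change over 30 min gave dose-response curves.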
# * = called active by the depositor; i = inactive. Potency means the concentration at half of the fitted maximal effect.
SMILES,KDM5B inh
O=C(CCNc1c(-c2ccccc2)nc2cnccn12)NC1CCCC1,28µM*
O=C(c1cc(F)ccc1F)N1CC(Oc2cccc(-c3nc(-c4ccccc4)no3)c2)C1,i
Cc1c(Cl)cccc1NC(=O)c1nc2ccccc2nc1N1CCCCC1,i
O=C(c1ccc(F)cc1)N1CCC2(CC1)CC(N(Cc1ccc(F)cc1)C1CC1)CCO2 (configuration not stated),i
Cc1cccc(Cn2c(Br)nc3c2c(=O)n(C)c(=O)n3C)c1,i
O=c1ncn(CC2CC2)c2ccc(-c3ccc(F)cc3F)nc12,32µM*
O=C(NCCN1CCCCC1)c1nnn2cc(-c3ccccc3)[nH]c(=O)c12,i
COC(=O)N1CCCC2(C1)C(=NC1CCCCC1)NC(=O)N2c1cccnc1 (configuration not stated),i
N#Cc1nc(COc2ccccc2)oc1NCc1cccnc1,i
O=C(NCCSc1ccc(Cl)cc1)NC1CC1,i
Cc1cccc(OCC(=O)Nc2cc(-c3nn(C)c(=O)c4ccccc34)ccc2N2CCCCC2)c1,i
COc1cccc(-c2nc3cnccn3c2NCCC(=O)NC2CCCCCC2)c1,28µM*
N#Cc1cccc(NC(=O)N[C@H]2CO[C@H]3[C@@H]2OC[C@@H]3Nc2nccc(-c3cccs3)n2)c1,i
Fc1ccc(OC2CN(CC3CCCCC3)C2)c(F)c1,i
O=C(COc1ccccc1)Nc1nn2cc(-c3ccccc3)nc2s1,i
CC1=C(C(=O)Nc2ccccc2)C(c2ccccc2F)n2ncc(C(=O)Nc3ccccc3)c2N1 (configuration not stated),i
Cn1cccc1CN1CCCCCNC(=O)[C@@H]2CCC[C@@H]21,i
Cc1ccoc1C(=O)N[C@@H]1CN(c2ncccn2)C[C@H]1CO,25µM*
O=C(Nc1cccc2ncccc12)c1ccc(Oc2ccccc2)cc1,i
O=C(NCCc1nc(Cc2ccccc2)no1)c1ccc2nccn2c1,18µM*
COC(=O)N1CCn2ncc(C(=O)Nc3ccc(Cl)cc3Cl)c2C1,i
CC(C)=CC(=O)NCc1ccncc1,i
O=C(O)C1CCc2nnc(C3CCCN(C(=O)c4ccccc4)C3)n21 (configuration not stated),i
COc1ccccc1-c1ccc2ncc(Nc3cc(F)cc(N4CCOCC4)c3)n2n1,i
CCCc1noc(-c2ccn3c(CNC(=O)c4cccc(C)c4)nnc3c2)n1,i
SMILES,KDM5B inh
O=C(COc1ccc(F)cc1)N1CCC(n2cc(-c3nc(-c4ccccc4)no3)nn2)C1 (configuration not stated),i
COc1ccc(CN[C@H]2[C@H](O)[C@H](O)C[C@@H]2c2ccc(C(F)(F)F)cc2)cc1,i
CN(C)c1cccc(-c2nccc3c(=O)cc(-c4cn[nH]c4)oc23)c1,i
O=C(Cn1nc2c(cc1=O)CCCCC2)Nc1ccc(F)cc1,i
COc1cc(-c2onc(C)c2C(=O)NC2Cc3ccccc3C2)cc(OC)c1OC,32µM*
CC(C)Cn1c(SCc2noc(-c3ccc(Cl)cc3)n2)nnc1N1CCOCC1,i
O=C(C[C@@H]1O[C@H](CNCc2ccc(F)cc2)[C@@H](O)[C@H]1O)NCc1cccnc1,i
C[S+](=O)([O-])N1CCC(Cn2ccc3c(N4CCOCC4)nc(-c4cccc5[nH]ccc45)cc32)CC1,i
CN(C)C[C@@H]1CN(c2ccncn2)C[C@H]1NC(=O)c1c(F)cccc1F,i
COc1cccc(C(=O)NN2CC(O)=C(c3nc(-c4ccc(Cl)cc4)cs3)C2=N)c1,i
CCOC(=O)c1[nH]c2ccc(F)cc2c1NC(=O)c1ccccc1F,i
Cc1cc(=O)oc2cc(NC(=O)N(C)Cc3ccccc3Br)ccc12,i
Cc1ccc2nc(-c3cc(NC(=O)c4cccc(Cl)c4)ccc3O)oc2c1,i
O=C1COc2ccc(-c3ccccc3F)nc2CN1CCOc1ccccc1,i
CC(NC(=O)C1CCN(C(=O)c2cccc3ccccc23)CC1)c1ccc(F)cc1F (configuration not stated),i
CCc1ccc2c(COC(=O)C3=NN(C)C(=O)CC3)cc(=O)oc2c1,i
CCCc1noc(-c2cccn3c(CNC(=O)c4ccco4)nnc23)n1,25µM*
COCCNc1cc(-c2ccc(F)cc2)nc2c(C)noc12,i
Cc1ccc(C(NC(=O)CCl)C2CC2)cc1 (configuration not stated),i
CC(C)c1ccc(N2C(=O)N[C@@H]3CCN(C(=O)CC4(CC(=O)O)CCCC4)[C@@H]3C2=O)cc1,i
COc1ccc(OC)c(NC2c3ccccc3C(=O)N2Cc2ccccc2Cl)c1 (configuration not stated),i
CC(=O)Nc1ccc(NC(=O)CCNc2c(-c3ccc(F)cc3)nc3cnccn23)cc1,28µM*
CC(=O)Nc1ccc(-c2c(-c3cccc(C)c3)nn(-c3ccc(F)cc3)c2OC(C)=O)cc1,25µM*
CC(=O)Nc1cc(F)c(F)cc1NC(=O)CCc1c[nH]c2ccccc12,i
O=c1c2nc(-c3ccccc3)ccc2ncn1Cc1ccccn1,40µM*
SMILES,KDM5B inh
CCC1(CC)CCN(C(=O)CC2COc3ccc(C(=O)N(C)C)cc3N2C)C1 (configuration not stated),i
COc1ccc(-c2cc3nc4c(c(=O)n3[nH]2)CN(C(=O)c2cc(CN3CCOCC3)on2)CC4)cc1,8.9µM*
CCCCN(Cc1cccnc1)C(=O)c1cnc(-c2ccc(C)cc2)[nH]c1=O,i
Cc1sc(NC(=O)C(C)C)c(C#N)c1C,i
COc1cccc(CC(=O)N2CCC(c3n[nH]c(=O)n3-c3ccc(C)cc3)CC2)c1,i
O=C(Nc1ccccc1)c1nc2c(o1)CCN(Cc1ccc(O)cc1)CC2,i
Cn1c(=O)[nH]c(=O)c2c1nc(NCc1ccco1)n2Cc1ccccc1,i
Cn1cc(C(C(=O)O)N2CCN(c3ccc(Cl)cc3)CC2)c2cc(C(=O)O)ccc21 (configuration not stated),i
COc1ccc(CN2CC[C@H](c3nc4ccc(C)cc4[nH]3)C2)cc1,i
Cn1cc(C(=O)NC2CCN(S(C)(=O)=O)CC2)c2ccccc21,i
Cc1ccc(CNC(=S)NCc2ccc(F)cc2)cc1,i
c1cncc(OCc2nc(C3CCNCC3)no2)c1,i
CC(C)=CCC/C(C)=C/C=N/NC(=S)Nc1ccccc1,i
CCCCNC(=O)c1cc2n(n1)CC(c1ccc3c(c1)OCO3)OC2 (configuration not stated),i
Cc1cccc(C(=O)NC(Nc2ccccc2)C(Cl)(Cl)Cl)c1 (configuration not stated),i
Cc1ccc(C)c(-c2cc3c(=O)n(CCNC(=O)c4c(F)cccc4Cl)ccn3n2)c1,i
CC(CNCc1cccs1)CN1CCCCC1 (configuration not stated),i
O=C(Nc1ccc(Cl)cc1)c1nc2c(o1)CCN(Cc1cccc(O)c1)CC2,32µM*
O=C(CCc1cccnc1)N1CCC(c2[nH]ncc2-c2cccc(F)c2)CC1,i
CN(c1ccccc1)c1ccc2nnc(-c3cc(C(=O)NCc4ccncc4)ccn3)n2n1,32µM*
CCN(Cc1ccncc1)C(=O)c1cc(=O)c2ccccc2o1,i
COc1ccc(NC(=O)N2CC[C@@H](CC(=O)O)[C@@H](CCN3CCOCC3)C2)cc1,i
Cc1cc(NCCN2CCNC2=O)n2nc(C)cc2n1,18µM*
N#CCc1c(C#N)c(N)nc(NCCc2c[nH]c3ccccc23)c1C#N,i
CCCc1nc2c(-c3ccc(F)cc3)c(C)[nH]n2c(=O)c1Cl,i
SMILES,KDM5B inh
Cc1cc(C(=O)COc2ncnc3ccccc23)c(C)n1C(C)C,i
COc1cccc(NC(=O)C(Sc2nnc(-c3ccco3)n2N)c2ccccc2)c1 (configuration not stated),i
c1cc(-c2noc([C@@H]3CCCN3Cc3ncc[nH]3)n2)cc(N2CCCC2)n1,40µM*
CCCN1C(=O)CCc2cc(NS(=O)(=O)c3cc(C)ccc3C)ccc21,i
CN(C)CCNC(=O)c1nc(-c2ccc(N3CCN(C)CC3)cc2)cc2c1ccn2C,i
Cn1cc(CN2CCCC(COc3ccccc3C(=O)NC3CC3)C2)c2ccccc21 (configuration not stated),i
CN(c1ccccc1)c1cc(=O)c2ccnc(N3CCOCC3)c2o1,i

# Screening data deposited in PubChem BioAssay by National Center for Advancing Translational Sciences (NCATS).
